Source: PubChem BioAssay (National Center for Advancing Translational Sciences (NCATS))
NS1 inh: qHTS Assay for Inhibitors of Influenza NS1 Protein Function; Potency, µM (top dose mostly 46.1 µM), without a hit: at the highest dose activity, positive = more growth; actives 0.4% (n = 270,000); AID 2326, 2010; calls by dose curve; also: potency is read from the fitted curve at half-maximal effect; actives are rising curves; nearly all actives have a fitted effect of over 50% in size
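A cell-based growth assay was used: compounds that relieve NS1-induced slow growth of budding yeast raise OD600. Assay medium was yeast nitrogen base with ammonium sulphate and -URA supplement, pH 6.0, with 2% galactose.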
SARS PLP yeast: qHTS of Yeast-based Assay for SARS-CoV PLP; S. cerevisiae expressing SARS-CoV PLpro, growth rescue; Potency, µM (series often up to 32.9 µM), for inactives: top-dose activity, positive = growth rescue, usual class: activators; actives 0.19% (n = 330,000); AID 485353, 2010; calls by dose curve; also: potency is read from the fitted curve at half-maximal effect; 0% is about no effect; nearly all actives have a fitted effect of over 55% in size
Shiga inhibitor: A qHTS for Small Molecule Inhibitors of Shiga Toxin; Vero cells, Shiga toxin protein synthesis inhibition reporter; inhibition, % at 38.7 µM; actives 9.2% (n = 290,000); AID 2315, 2010; in the data active = inhibition mostly above about 28%, no sharp cut-off; inactive = mostly below about 43%; also: 0% is about no effect
Pf growth 48h: Primary qHTS for delayed death inhibitors of the malarial parasite plastid, 48 hour incubation. Potency, µM (highest dose often 28.7 µM), inactives show at the highest dose activity change, negative = inhibition, actives largely listed as inhibitors. AID 504832, 2011. actives 5.9% (n = 310,000). P. falciparum luciferase growth in erythrocytes, 48 h; also: potency is read from the fitted curve at half-maximal effect; % is scaled to controls: 0 for no effect and ±100 for the full control effect
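Luciferase-expressing parasites in RBCs, 2% Hct / 0.1% parasitemia final; RPMI 1640 + 0.5% Albumax; 37 C, 5% CO2, one generation; luminescence read-out, lower signal = inhibition.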
Pf growth 96h: Primary qHTS for delayed death inhibitors of the malarial parasite plastid, 96 hour incubation; Potency, µM (top dose mostly 28.7 µM), without a hit: top-dose activity change, negative = inhibition, usual class: inhibitors; P. falciparum luciferase reporter growth, 96 h; actives 6.9% (n = 320,000); also: potency is read from the fitted curve at half-maximal effect; % is scaled to controls: 0 for no effect and ±100 for the full control effect
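Luminescence readout: decreased luciferase signal marks inhibited growth of reporter-expressing P. falciparum in infected red cells (2% hematocrit, 0.05% parasitemia final), exposed to compound two generations (96 h, 37 C, 5% CO2).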
Cycloheximide cs: Cycloheximide Counterscreen for Small Molecule Inhibitors of Shiga Toxin; max response, %; AID 2314, 2010; cell reporter, cycloheximide protein synthesis inhibition counterscreen; actives 12% (n = 300,000); in the data active = max response mostly above about 13%, no sharp cut-off; inactive = mostly below about 14%; also: read at 38.3 µM for the half of the compounds with a filed dose; 0% is about no effect
* = called active by the depositor; i = inactive; u = inconclusive; x = no result given. Sampled rows, rich in hits. Any-hit rate of the full collection: about 21%. Unless noted, calls follow the shape of the dose curve; as a rule, active = well fitted inhibition curve with a large enough effect; inconclusive = small, poorly fitted or top-dose-only effect, or another doubt; inactive = no such curve, though single readings can be large or run the other way.

SMILES | NS1 inh | SARS PLP yeast | Shiga inhibitor | Pf growth 48h | Pf growth 96h | Cycloheximide cs
COc1ccc(Cn2ccc(=O)c(Cc3c(Cl)cccc3Cl)c2C)cc1 | 3.3% | 1.6% | -18.0 | u | u | -4.0
S=C(NCc1ccccn1)Nc1ccc(Cl)c(Cl)c1 | -2.4% | -15.7% | 15.8 | u | u | 27.9
CCC(C)NS(=O)(=O)c1cc2c3c(c1)CCC(=O)N3CCC2 (centres undefined) | 2.4% | -1.7% | -6.7 | 2.6% | 4.7% | -2.0
COCCCN1C(=O)/C(=C\c2cccs2)C(C(=O)OC)=C1C | -6.7% | 0.1% | -14.6 | 18.6% | 22.6% | -1.6
O=C(COC(=O)c1ccccc1[N+](=O)[O-])NCCCc1ccccc1 | -4.3% | 1.1% | 70.3* | 12.4% | 28.1% | 37.7*
COc1ccccc1/C=C/C(=O)NC(=S)Nc1ccccn1 | -1.2% | 25.6% | 105.3* | 35.5% | u | 45.5*
COc1ccccc1N1CCN(C2=NS(=O)(=O)c3ccccc32)CC1 | -48.5% | 0.9% | 1.9 | 22.9% | 7.7% | 11.6*
COc1c(O)cc2c(c1O)[C@@H]1O[C@H](CO)[C@@H](O)[C@H](O)C1OC2=O (some centres undefined) | x | -1.0% | x | -1.9% | 17.0% | x
CCOC(=O)C1CCCN(C(=O)c2cc3c(C)nc4ccccc4c3o2)C1 (centres undefined) | -38.5% | -0.8% | -4.0 | u | u | -2.1
O=C(CSc1nc2ccccc2c(=O)[nH]1)Nc1ccc(N2CCOCC2)c(Cl)c1 | 14.0% | -1.5% | -5.9 | -15.9% | 25.4% | -3.0
COC(=O)c1ccc(OC)c(CSc2nnc(-c3ccc(C)cc3)o2)c1 | 2.1% | x | x | x | x | x
CCOc1ccc(-n2c(SCc3ccc(C(=O)OC)o3)nc3c(c2=O)SCC3)cc1 | -53.7% | u | -12.5 | u | x | -3.1
Cc1ccc(C)c(C(=O)COC(=O)CN2C(=O)C3C4CCC(C4)C3C2=O)c1 (centres undefined) | -2.1% | 0.5% | -5.1 | -11.0% | u | 6.1
CC(=O)c1sc(NC(=O)c2cc(=O)c3ccccc3o2)nc1C | x | 0.3% | 60.4* | i | 107.3% | 36.2*
Cc1cc(C)cc(OCC(=O)NNC(=O)C2CCCO2)c1 (centres undefined) | x | 1.2% | 27.8 | 41.2% | u | 6.0
COc1cc(S(=O)(=O)Nc2ccccc2)ccc1N=Cc1c(C)[nH]n(-c2ccc(C)cc2)c1=O | 7.7% | -12.1% | -11.1 | -18.7% | 23.8% | -2.4
COc1ccc(-c2cc(=O)n(CCC#N)[nH]2)cc1 | 10.0% | 0.2% | -7.1 | 3.2% | 7.38µM* | -0.9
CCc1cccc(NC(=O)CCc2c(C)nn(-c3ccc(N4CCOCC4)nn3)c2C)c1 | 1.6% | 1.5% | 26.8 | u | 4.1% | 26.0*
O=c1[nH]cnc2scc(C3COc4ccccc4O3)c12 (centres undefined) | -42.0% | -9.3% | -3.4 | 53.7% | 1.7% | 13.8*
CCC1(C)CC2(CCCN(CCC(=O)c3ccccc3)C2)CCO1 (centres undefined) | x | -0.6% | -12.8 | 5.6% | u | -2.5
CC(=O)Nc1sc2c(c1C(c1ccncc1)N1CCOCC1)CCCC2 (centres undefined) | x | 1.0% | -5.0 | 4.65µM* | 8.28µM* | 0.9
COc1ccc(NS(=O)(=O)c2ccc3c(c2)CCC(=O)N3)c(OC)c1 | 1.6% | -2.7% | 14.1 | -12.0% | u | -3.3
COc1ccccc1N1CCN(c2ccc3ccccc3n2)CC1 | -0.4% | -2.6% | 70.0* | 104.1% | 179.7% | 44.7*
